# In paper PMC5540273 (PLoS ONE, 2017):
# Tests used:
# Conditions in all cases: concentration: 1 μM, replicates: in singlicate; n = 1
# [1] = tested on: T1, MRCKB
# T1 construct: gene CDC42BPB
# [2] = tested on: MST1R
# [3] = tested on: T2, MST1
# T2 construct: gene STK4
# [4] = tested on: T3, MST2
# T3 construct: gene STK3
# [5] = tested on: T4, MST3
# T4 construct: gene STK24
# [6] = tested on: MST4
# [7] = tested on: MTOR
# [8] = tested on: MUSK
# [9] = tested on: MYLK2
# [10] = tested on: MYLK4
# 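Further: KINOMEscan kinase panel screen.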
Compound,%Inh [1] [%],%Inh [2] [%],%Inh [3] [%],%Inh [4] [%],%Inh [5] [%],%Inh [6] [%],%Inh [7] [%],%Inh [8] [%],%Inh [9] [%],%Inh [10] [%]
COc1cc2ncn(-c3cc(OCc4ccncc4Br)c(C(N)=O)s3)c2cc1OC [GW854278],0,74,0,23,34,24,9,4,0,70
O=C(Nc1n[nH]c2nc(-c3ccccc3)c(Br)cc12)C1CC1 [SB-708998],0,100,18,7,0,0,16,0,95.7,0
Nc1ncnc2c1ncn2-c1cccc(F)c1 [SKF-97560],0,0,0,50,0,37,14,0,0,11
Cc1nn2c(=O)cc(N3CCOCC3)nc2n1Cc1cccc(Cl)c1Cl [GSK2342769],0,13,0,4,0,0,45,18,0,4
OCCCNc1nccc(-c2c(-c3cccc(C(F)(F)F)c3)nn3cc(C(F)(F)F)ccc23)n1 [GW630813],0,17,9,0,25,0,1,0,0,0
COc1cc(Nc2nccc(N3CCC(NC(=O)C4COc5ccccc5O4)C3)n2)cc(OC)c1OC (stereo not drawn) [GSK1379761],0,8,6,0,0,0,34,0,6,0
CCc1nc(-c2cccc(C)c2)c(-c2ccncc2)s1,0,0,0,8,8,0,34,5,5,0
Cc1nc(N(C)[C@H]2CN(C(=O)CC#N)CC[C@H]2C)c2cc[nH]c2n1,0,3,0,37,8,0,25,0,0,0
CCn1c(-c2ccoc2)nc2cnccc21 [SB-733887],0,0,0,0,0,0,29,2,18,0
O=C(Nc1ccc2c(c1)OCO2)NC1CCN(c2ccnc(NCc3ccc(F)cc3)n2)CC1 [GSK1379859],0,17,5,47,0,0,8,0,0,0
COC(=O)c1c(-c2ccccc2)c2cc(Br)ccc2c(=O)n1Cc1ccc(S(C)(=O)=O)cc1,0,43,10,32,5,0,28,7,0,2
Cc1ccc(-c2ccc3c(ccc4sc5c(c43)NC[C@@H](C)N=C5N(C)C)n2)cn1,3,13,0,0,1,0,31,0,0,100
COc1cc2nccc(Nc3ccc(OCc4ccc(NC(C)=O)cc4)cc3)c2cc1OC.Cl [GW440135],0,12,0,20,0,1,15,3,0,0
FC(F)(F)c1ccc(-c2ncn(CCCN3CCOCC3)c2-c2ccncc2)cc1 [SB-217780],6,28,28,59,35,0,12,0,0,4
Nc1nc(-c2ccccc2F)c(-c2ccnc3ccccc23)s1 [GW560459],0,33,8,0,7,0,21,0,8,1
O=c1cc(N2CCOCC2)nc2n(Cc3ccc(F)c(Cl)c3)ccn12 [GSK2297099],0,13,0,16,0,0,12,5,0,3
COc1cc2nccc(Nc3cccc(Oc4ccccc4)c3)c2cc1OC.Cl [GW284543],0,18,1,47,0,0,15,6,0,0
O=C(Nc1n[nH]c2cc(-c3ccccc3F)ccc12)C1CC1 [SB-733371],0,0,1,0,0,0,0,1,90,4
COc1cccc(C2=C(Nc3cccc(C(=O)O)c3)C(=O)NC2=O)c1 [SB-390770],18,2,28,25,0,0,29,15,38,0
Cc1ccccc1COc1cc(-n2cnc3cc(Cl)ccc32)sc1C(N)=O [GW813349],0,0,0,12,0,0,18,0,0,24
Cc1cc(Nc2nc(-c3cccc(C)n3)nc3ccccc23)ccn1 [GW872411],0,0,0,0,0,0,73,9,0,26
COc1ccc(Nc2nccc(N3CCC(NS(=O)(=O)c4ccc(NC(C)=O)cc4)C3)n2)cc1 (stereo not drawn) [GSK1379729],15,25,7,0,0,9,43,18,29,1
Fc1cccc(CSc2nnc(-c3ccc4c(c3)CCO4)o2)c1,0,35,3,0,0,0,36,0,11,0

Compound,%Inh [1] [%],%Inh [2] [%],%Inh [3] [%],%Inh [4] [%],%Inh [5] [%],%Inh [6] [%],%Inh [7] [%],%Inh [8] [%],%Inh [9] [%],%Inh [10] [%]
CCS(=O)(=O)c1ccc(OC)c(Nc2ncc(-c3ccc(F)cc3)o2)c1.Cl [GW591947],0,33,0,2,0,0,5,2,2,0
Nc1nccc2scc(-c3ccc4c(c3)CCN4C(=O)Cc3ccccc3)c12 [GSK2576924],0,17,37,0,1,0,14,13,11,9
CCC(=O)c1c(-c2ccccc2)c2cc(Cl)ccc2c(=O)n1Cc1cc(S(C)(=O)=O)n(CC(N)=O)n1,0,0,0,0,0,0,40,0,0,0
Cc1nnc(-c2ccc3ncn(-c4ccc(S(C)=O)cc4)c3c2)o1 (stereo not drawn),0,2,0,30,50,0,8,9,11,7
C[C@@H]1CC[C@H](C(=O)NC2CCCCC2)CN1c1cc(-c2ccc3c(N)n[nH]c3c2)nc(N)n1 [GSK2291363],15,50,12,0,14,0,18,21,11,23
Cn1c(=O)c(F)c(Nc2ccc(I)cc2F)c2c(=O)n(OC[C@H](O)CO)cnc21,0,0,19,0,0,0,0,8,1,0
CCCC(=O)Nc1n[nH]c2ncc(-c3cccc4ccccc34)cc12 [SB-642057],17,18,5,0,6,0,17,11,9,0
CN(C)c1cc(-c2ccc3c(N)n[nH]c3c2)nc(N)n1 [GSK2219329],0,18,1,0,5,0,1,0,9,0
Cl.NS(=O)(=O)c1cccc(Nc2cc(-c3ccc(F)cc3)n[nH]2)c1 [GW824645],0,0,29,14,0,9,39,0,9,12
Cl.c1ccc(Cn2cnc3cc(Nc4ncnc5ccccc45)ccc32)cc1 [GW272142],0,40,0,0,0,0,28,29,0,6
CCS(=O)c1ccc(-c2coc3ccc(-c4nnc(C)o4)cc23)cc1 (stereo not drawn),0,15,33,0,17,0,2,0,5,4
COc1cc(Nc2ccnc3ccc(C(F)(F)F)cc23)cc(OC)c1OC [GW577382],6,34,13,5,4,0,21,8,4,10
Nc1ncnc2c1ncn2-c1ccc(Cl)cc1 [AH2635],0,17,2,0,0,0,11,0,14,8
Cc1ccc(Oc2ccc(Nc3ncnc4cc[nH]c34)cc2C)cn1,0,35,0,15,3,0,0,0,18,19
Cc1c(Cn2c(C)nn3c(=O)cc(N4CCO[C@H](C)C4)nc23)cccc1C(F)(F)F [GSK2373690],0,41,2,7,0,0,57,28,2,99.8
COc1ccc(CNC(=O)NC2CCN(c3ccnc(Nc4ccc(F)cc4)n3)C2)cc1 (stereo not drawn) [GSK1379706],12,41,0,9,6,0,28,4,6,17
CCC(=O)c1c(-c2ccccc2)c2cc(Cl)ccc2c(=O)n1Cc1ccc(C(=O)O)cc1,0,6,0,0,0,0,0,0,0,0
CCC(=O)c1c(-c2ccccc2)c2cc(Cl)ccc2c(=O)n1Cc1cc(S(C)(=O)=O)n(CC(F)F)n1,0,31,0,0,0,0,7,0,47,1
COc1cc2ncn(-c3cc(OCc4ccc(S(C)(=O)=O)cc4)c(C(N)=O)s3)c2cc1OC [GW869979],0,0,0,44,7,14,6,0,0,8
COc1ccc(-c2coc3ccc(-c4nnc(SCc5cccc(C#N)c5)o4)cc23)cc1,0,33,15,13,25,0,0,18,7,0
COc1cc(Nc2nccc(N3CCC(NC(=O)C(C)c4ccc(Cl)cc4)C3)n2)cc(OC)c1OC (stereo not drawn) [GSK1379757],0,37,8,5,0,0,36,0,0,0
CCCNC(=O)Nc1ccc(Oc2ncnc3ccn(C)c23)cc1,0,12,0,0,4,0,8,0,11,21
O=C(NCCNc1ccnc(Nc2ccc(F)cc2)n1)Nc1ccc2c(c1)OCO2 [GSK1379882],0,6,0,22,11,0,11,0,15,9

Compound,%Inh [1] [%],%Inh [2] [%],%Inh [3] [%],%Inh [4] [%],%Inh [5] [%],%Inh [6] [%],%Inh [7] [%],%Inh [8] [%],%Inh [9] [%],%Inh [10] [%]
CCc1ccc(-c2ccc3c(c2)-c2nn(C)cc2S(=O)(=O)N3C)cc1,0,0,0,0,0,0,23,1,0,6
Nc1ncnc2c1ncn2-c1cccc2ccccc12 [SKF-97184],0,6,7,0,0,0,28,0,0,4
COC(=O)c1c(-c2ccccc2)c2cc(C)ccc2c(=O)n1Cc1ccccc1,0,31,0,21,0,0,0,12,0,0
COc1ccc(-n2cnc3c(N)ncnc32)cc1 [SKF-97236],1,0,24,13,6,0,16,12,52,0
COc1cc(OC)cc(-c2cc3cnc(N)nc3nc2NC(=O)NC(C)(C)C)c1,0,0,0,1,0,0,58,0,13,11
CCC(=O)c1c(-c2ccccc2)c2cc(Cl)ccc2c(=O)n1Cc1cc(S(C)(=O)=O)n(CCC(C)(C)O)n1,0,36,21,10,0,0,0,17,5,2
COC(=O)c1c(-c2ccccc2)c2cc(Br)ccc2c(=O)n1Cc1ccc(NC(=O)CCC(=O)O)cc1,0,43,12,27,7,0,32,0,0,1
CC(C)(C)c1ccc(C(=O)Nc2cn3cc(-c4ccccc4)ccc3n2)cc1,0,26,0,43,0,0,45,0,34,0
COc1ccc(-c2cc3c(C)nc(N)nc3n([C@H]3CC[C@H](OCCO)CC3)c2=O)cn1,0,0,6,0,23,0,96.3,0,2,7
O=C(Nc1n[nH]c2nc(-c3ccccc3)c(Cl)cc12)C1CC1 [SB-734909],6,0,12,50,0,37,19,19,93.2,33
O=C(NCc1cccs1)c1cc(C(=O)c2c(Cl)cccc2Cl)c[nH]1 [GW823670],0,0,15,0,0,0,0,2,0,4
Nc1n[nH]c2ncc(-c3ccccc3)cc12 [SB-517081],0,41,0,0,0,0,7,28,15,61
Cc1cccc(-c2cc(-c3c[nH]nc3-c3ccccn3)ccn2)c1 [GW679395],0,60,0,0,4,0,10,0,0,2
Cc1cccc(-c2nc(Nc3ccc4c(cnn4C)c3)c3ccccc3n2)n1 [GW876731],34,0,0,0,0,9,0,2,0,33
O=C1NC(=O)C(c2ccccc2)=C1Nc1cccc(O)c1 [SB-390534],0,20,7,24,0,9,0,8,16,15
CCC(=O)c1c(-c2ccccc2)c2cc(Cl)ccc2c(=O)n1Cc1cc(C(=O)NC2CC2)n(C)n1,0,37,12,0,0,0,12,2,0,0
COc1cccc(-n2cnc3c(N)ncnc32)c1 [SKF-97416],0,5,0,0,6,28,19,5,6,26
Nc1n[nH]c2nnc(-c3ccccc3)c(-c3ccccc3)c12 [GW554060],0,40,0,0,0,0,12,20,0,1
COc1cccc(C2=C(N(C)c3ccccc3)C(=O)NC2=O)c1 [SB-334865],0,10,5,0,0,0,19,2,9,0
COc1cc2ncn(-c3cc(OCCCc4ccccc4)c(C(N)=O)s3)c2cc1OC [GSK205189],0,14,0,0,11,0,1,50,8,65
COc1ccc(-c2cc3c(C)nc(N)nc3n([C@H]3CC[C@H](O)CC3)c2=O)cn1,30,0,0,0,2,0,99,0,4,0
CCn1c(-c2nonc2N)nc2ccccc21 [SB-693162/GW549034],0,0,0,34,11,0,0,42,0,0
COc1cc2ncn(-c3cc(OCc4ccncc4)c(C(N)=O)s3)c2cc1OC [GSK336313],0,34,0,0,0,0,28,93.6,21,36
